Bioassay records as filed in PubChem.
Hits are enriched below; roughly 3.5% of the tested compounds scored in any of these assays.
MITF inh: MITF inhibitors, primary screen, biochemical, AlphaScreen, human. Microphthalmia-associated transcription factor (Homo sapiens), O75030. AlphaScreen MITF homodimerization, bead proximity signal. inhibition, % at 2.6 µM. actives 0.91% (n = 650,000); in the data active means inhibition above about 50%;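 further: 0% = vehicle wells with protein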
GPR151 ag: activators of human GPR151, primary screen, cell-based, PathHunter beta-arrestin, luminescence; G-protein coupled receptor 151 (Homo sapiens), Q8TDV0; PathHunter beta-arrestin GPR151 cells; activation, % at 11.2 µM; actives 1% (n = 650,000); AID 1508602, 2020; in the data active means activation above about 4.9%;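 further: 0% = median of compound wells and 100% = cells with positive control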
FBW7 act: FBW7 E3 ligase activators, primary screen, biochemical, AlphaScreen, human. AID 1259310, 2017. normalized activity (activation), % at 26.1 µM. F-box/WD repeat-containing protein 7 (Homo sapiens), Q969H0. actives 0.13% (n = 650,000). AlphaScreen FBW7–phospho-cyclin E peptide binding, activator screen; in the data active means normalized activity above about 1.9%;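 further: purified mutant Fbw7 with reduced substrate affinity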
Target sequence (Q969H0 whole entry, looked up): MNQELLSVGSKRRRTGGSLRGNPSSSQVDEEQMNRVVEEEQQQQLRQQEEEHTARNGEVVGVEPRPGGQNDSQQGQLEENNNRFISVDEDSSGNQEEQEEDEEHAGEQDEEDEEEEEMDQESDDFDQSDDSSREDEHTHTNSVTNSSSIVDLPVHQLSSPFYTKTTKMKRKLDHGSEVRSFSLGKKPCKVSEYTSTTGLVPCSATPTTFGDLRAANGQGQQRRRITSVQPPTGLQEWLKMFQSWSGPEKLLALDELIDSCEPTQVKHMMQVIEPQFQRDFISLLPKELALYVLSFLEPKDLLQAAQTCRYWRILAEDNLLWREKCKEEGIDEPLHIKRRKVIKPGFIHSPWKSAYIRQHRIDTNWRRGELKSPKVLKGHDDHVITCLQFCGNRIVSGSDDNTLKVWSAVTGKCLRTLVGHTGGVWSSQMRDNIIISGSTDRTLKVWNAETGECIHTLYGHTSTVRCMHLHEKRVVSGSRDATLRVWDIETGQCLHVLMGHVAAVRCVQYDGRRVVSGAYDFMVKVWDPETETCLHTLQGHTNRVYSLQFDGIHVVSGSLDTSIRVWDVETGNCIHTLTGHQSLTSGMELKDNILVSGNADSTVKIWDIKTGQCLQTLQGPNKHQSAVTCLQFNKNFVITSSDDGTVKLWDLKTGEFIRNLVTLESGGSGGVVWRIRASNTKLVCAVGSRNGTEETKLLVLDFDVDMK
TEAD-YAP inh: TEAD-YAP interaction inhibition, primary screen, TEAD-YAP interaction inhibitor project, luminescence, HEK-TIYL cells | inhibition, % at 9.12 µM | TEAD-Gal4/YAP UAS-luciferase luminescence | AID 1259422, 2018 | actives 1.4% (n = 640,000); in the data active means inhibition above about 32%;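 further: 0% = median of test compound wells and 100% = reference inhibitor wells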
GPR151 conf act: GPR151 activators, triplicate retest, confirmation, cell-based, PathHunter beta-arrestin, luminescence; shares compounds with GPR151 ag; AID 1508609, 2020; 6,700 tested, under 10 active; GPR151 PathHunter beta-arrestin cells, 90 min; % of EA-reagent control over plate median; activation, % at 11.2 µM;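 active means mean percent activation across replicates above the confirmation screen cutoff of 4.91%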
GPR119 ag: GPR119 activators in beta-arrestin cells, counter-screen for GPR151 activator project, cell-based, PathHunter beta-arrestin, luminescence, triplicate; actives 0.3% (n = 6,700); activation, % at 11.2 µM; 90 min; 0 = compound-well median, 100 = enzyme-acceptor control; shares compounds with GPR151 ag;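 active means mean percent activation in the counterscreen above 29.09%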;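 further: counterscreen on off-target GPR119 to flag nonselective hits from the GPR151 activator screen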
An asterisk follows results filed as active; nt = not tested or not shown; ! = a repeat was not active.

SMILES	MITF inh	GPR151 ag	FBW7 act	TEAD-YAP inh	GPR151 conf act	GPR119 ag
O=C(O)C1CCC(CNCc2cccc(OCc3ccccc3)c2)CC1 (stereo not given)	-10	-2	0	-8	nt	nt
Cc1ccc(NC(=O)CSc2cn(Cc3ccc(F)cc3)c3ccccc23)cc1	5	7.0*	0	-2	-1	-4
CC(=O)c1ccc(N2C(=O)C3C(C2=O)C2(CO)C=CC3(C)O2)cc1 (stereo not given)	9	5.5*	0	1	0	-5
CCN1CCN(C(=O)c2nc(-c3cccc(F)c3)n3c2CCCCC3)CC1	2	5.5*	0	9	1	3
CCOc1c(C)cc(S(=O)(=O)NCCCCN2CCOC(c3ccccc3)C2)cc1C (stereo not given)	8	11*	0	5	1	-1
COc1cc(/C=N\NC(=O)c2ccc([N+](=O)[O-])cc2)ccc1OC(=O)c1ccco1	9	11*	0	1	-1	-5
CCC(C)c1ccccc1NS(=O)(=O)Cc1ccccc1 (stereo not given)	-2	5.8*	0	5	0	-8
CCOc1ccccc1/C=C1/N=C(c2ccc(C)c([N+](=O)[O-])c2)OC1=O	1	-2	0	10	nt	nt
CCCC1(C2CCN(Cc3ccc(O)cc3)CC2)NC(=O)N(CC2CCCO2)C1=O (stereo not given)	4	6.0*	0	3	0	2
CCN1/C(=C2/N=C(c3ccccc3)OC2=O)C=Cc2ccccc21	9	1	0	10	nt	nt
O=C(O)C1CCCN1C(=O)NC1CCCCC1 (stereo not given)	12	4.9*	0	0	0	1
Cc1ccc(C)c(NS(=O)(=O)c2c(C)ccc3nsnc23)c1	-9	1	0	-5	nt	nt
O=C(Nc1nnc(S(=O)(=O)N2CCc3ccccc32)s1)c1ccco1	1	2	0	2	nt	nt
O=C(Nc1nnc(N2CCCC2)s1)Nc1ccccc1Br	0	5.5*	0	-23	0	-4
COc1ccccc1N1CCN(C(=O)c2cnc(N3CCN(c4ncccn4)CC3)c3ccccc23)CC1	6	5.3*	0	24	2	14
CCCOc1ccc(Cl)cc1CNC(C)(C)CO	-1	1	0	5	nt	nt
CCn1c(SCC(=O)Nc2nc(C)cs2)nc2c(c1=O)SCC2	-4	6.3*	0	11	0	1
COc1ccccc1NC(=O)c1ccc(NC(=O)COC(=O)c2ccc(O)cc2)cc1	0	5.4*	0	13	-2	-15
CCN(c1ccccc1)c1ncnc2c1cnn2C	8	5.0*	0	-9	0	3
Fc1ccc(-c2nc(-c3ccccc3)no2)cc1	17	0	1	-34	nt	nt
COc1ccc(C[C@H](N)C(=O)N[C@@H]2[C@@H](CO)OC(n3cnc4c(N(C)C)ncnc43)[C@@H]2O)cc1 (stereo not given in full)	-4	6.8*!	0	100*	2	0
CC1=NN(C(=O)c2cc(O)cc(O)c2)C(O)(C(F)(F)F)C1 (stereo not given)	-4	1	0	1	nt	nt
CNC(=O)c1c(NC(=O)c2ccccc2)sc2c1CCC(C(C)(C)C)C2 (stereo not given)	9	0	0	-22	nt	nt
CC(=O)Nc1cnc2cnc(-c3ccc(C(C)C)cc3)cn12	15	5.2*	0	9	-1	-4
CC(=O)c1ccc(NC(=O)Cn2c(-c3nonc3N)nc3ccccc32)cc1	4	0	0	5	nt	nt
SMILES	MITF inh	GPR151 ag	FBW7 act	TEAD-YAP inh	GPR151 conf act	GPR119 ag
COc1ccc(-c2nc3ccccc3c(=O)n2NCc2cccc(OC)c2)cc1	10	0	0	8	nt	nt
FC1(F)C(F)(F)C(F)(F)C2(F)C(F)(F)C(F)(F)C(F)(F)C(F)(F)C2(F)C1(F)F (stereo not given)	1	5.1*	0	3	0	-6
NC(=O)c1ccc(Nc2nccc(-c3ccc(Cl)cc3)n2)cc1	8	5.6*	0	23	0	15
CCNC(=O)C(=O)NCc1cccs1	5	4.9*	0	1	1	1
COC(C(OC)N1CCCC1=O)N1CCCC1=O (stereo not given)	14	-1	0	1	nt	nt
O=C(Nc1ccncc1)c1cc(-c2ccncc2)nc2ccccc12	-5	5.2*	0	-15	3	15
CCCNc1nc(Nc2ccccc2)nc2c1ncn2-c1ccccc1	-8	-1	0	-6	nt	nt
NC(=O)C1(N2CCCCC2)CCN(S(=O)(=O)c2ccc(Cl)cc2)CC1	-2	5.4*	0	-9	0	3
COc1ccccc1NC1CC(=O)N(c2cccc(Cl)c2)C1=O (stereo not given)	2	9.1*	0	-9	0	4
CCOC(=O)C1=C(C)Nc2nnnn2C1c1ccc(OC)c([N+](=O)[O-])c1 (stereo not given)	12	1	0	-2	nt	nt
COC(=O)c1ccc(NC(=O)C2CC2)cc1	5	6.3*	0	-1	0	-6
Nn1c(O)c(C2=c3cc(F)ccc3=NC2=O)sc1=S	3	6.0*	0	8	0	-11
O=C(/C=C/c1cccs1)NC(=S)Nc1cc([N+](=O)[O-])ccc1O	34	5.4*	0	-12	0	-7
O=C(Nc1ccc2c(c1)OCO2)c1ccc(Cl)cc1[N+](=O)[O-]	4	1	0	-22	nt	nt
CC1CCCCN1c1ncnc2c(-c3ccc([N+](=O)[O-])cc3)nsc12 (stereo not given)	-1	1	0	-10	nt	nt
CCOC(=O)C1=C(C)N(CC(C)C)C(=O)/C1=C\c1ccc([N+](=O)[O-])cc1	26	0	1	-21	nt	nt
COc1cccc(NC(=S)NC(=O)CC(C)(C)C)c1	4	-1	0	-43	nt	nt
Cc1ccccc1NC(=O)C(C)(C)N(Cc1ccco1)C(=O)C(C)Oc1cc(Cl)c(Cl)cc1Cl (stereo not given)	12	5.6*	0	-8	0	-8
CCC(C)NC(=O)C1CCCN(S(=O)(=O)c2ccc3c(c2)C(C)(C)C(=O)N3C)C1 (stereo not given)	3	0	0	8	nt	nt
O=C(NC(=S)Nc1ccc(Cl)cn1)c1ccccc1[N+](=O)[O-]	21	-1	0	-12	nt	nt
CCc1ccc(OCC(=O)NCc2ccccc2OC)cc1	8	5.1*	0	3	-1	-5
CCOC(=O)CSc1nnnn1-c1ccccc1F	6	-2	1	-1	nt	nt
Cc1ccc(C2=C/C(=C/c3ccc(Cl)cc3)C(=O)O2)cc1	0	-1	0	15	nt	nt
CCOC(=O)c1cccc(NC(=O)c2ccccc2OCC)c1	9	5.5*	0	-4	0	-5
